According to PubChem BioAssay AID1159580 (chemical genetic matrix, 2015):
The whole screen tested about 5,500 compounds, of which about 2,000 (36%) were called active. Roughly 18% stayed inconclusive and do not appear here. Cut-off read from the data, not from the text of the source: active = normalized growth mostly below about 0.91 (no sharp cut-off); inconclusive = no clear call, values can overlap the other calls; inactive = mostly above about 0.92. Some of the results follow.

Experiment: chemical genetic growth profiling, strain panel (AID 1159580);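 note: tested at 20 µM; growth read once vehicle control cultures reached saturation at 30 °C; 1 = growth at the plate median or of vehicle wells; lower values mean less growth of the strain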
Settings: growth OD
[1] = S. cerevisiae deletion strains, locus YAL013W, strain DEP1, active compounds read low
[2] = S. cerevisiae deletion strains, locus YBR229C, strain ROT2, active compounds read low
[3] = S. cerevisiae deletion strains, locus YDL101C, strain DUN1, active compounds read low
[4] = S. cerevisiae deletion strains, locus YDR150W, strain NUM1, active compounds read low
[5] = S. cerevisiae deletion strains, locus YEL061C, strain CIN8, active compounds read low
[6] = S. cerevisiae deletion strains, locus YGR078C, strain PAC10, active compounds read low
[7] = S. cerevisiae deletion strains, locus YHR030C, strain SLT2, active compounds read low
[8] = S. cerevisiae deletion strains, locus YHR087W, strain rtc3, active compounds read low
[9] = S. cerevisiae deletion strains, locus YJL187C, strain SWE1, active compounds read low
[10] = S. cerevisiae deletion strains, locus YJR043C, strain POL32, active compounds read low
[11] = S. cerevisiae deletion strains, locus YJR075W, strain HOC1, active compounds read low
[12] = S. cerevisiae deletion strains, locus YLR039C, strain RIC1, active compounds read low
[13] = S. cerevisiae deletion strains, locus YLR058C, strain SHM2 (second series), active compounds read low
[14] = S. cerevisiae deletion strains, locus YLR085C, strain ARP6, active compounds read low
[15] = S. cerevisiae deletion strains, locus YLR262C, strain YPT6, active compounds read low
[16] = S. cerevisiae deletion strains, locus YML094W, strain GIM5, active compounds read low
[17] = S. cerevisiae deletion strains, locus YMR219W, strain ESC1, active compounds read low
[18] = S. cerevisiae deletion strains, locus YMR263W, strain SAP30, active compounds read low
[19] = S. cerevisiae deletion strains, locus YNL153C, strain GIM3, active compounds read low
[20] = S. cerevisiae deletion strains, locus YNL298W, strain CLA4 (second series), active compounds read low
[21] = S. cerevisiae deletion strains, locus YNL322C, strain KRE1, active compounds read low
[22] = S. cerevisiae deletion strains, locus YNR030W, strain Alg12, active compounds read low
[23] = S. cerevisiae deletion strains, locus YOL006C, strain TOP1, active compounds read low
[24] = S. cerevisiae deletion strains, locus YPL055C, strain LGE1, active compounds read low
[25] = S. cerevisiae deletion strains, locus YPL241C, strain CIN2, active compounds read low
[26] = S. cerevisiae deletion strains, locus YPR135W, strain CTF4, active compounds read low
[27] = S. cerevisiae strains, strain wild type, active compounds read low

Measured: normalized growth

FC(F)(F)c1cc(-c2ccc(Cl)cc2)nc2cc(C3CC3)nn12
inactive: [1] 1.03 | [2] 1.01 | [3] 1.03 | [4] 0.99 | [5] 1 | [6] 1.03 | [7] 1.16 | [8] 1.02 | [9] 1.01 | [10] 1.04 | [11] 1.01 | [12] 1.01 | [13] 1.02 | [14] 1.05 | [15] 1.06 | [16] 1.02 | [17] 1.01 | [18] 1.01 | [19] 1.02 | [20] 1.05 | [21] 1.02 | [22] 1.01 | [23] 1.08 | [24] 1.03 | [25] 1.02 | [26] 1.15 | [27] 0.997

Cc1cc(C(F)(F)F)n2nc(-c3ccc(C(C)(C)C)cc3)cc2n1
inactive: [1] 0.996 | [2] 1.02 | [3] 0.983 | [4] 0.965 | [5] 0.993 | [6] 1.01 | [7] 0.963 | [8] 1.01 | [10] 1.01 | [11] 0.994 | [12] 0.965 | [13] 1 | [14] 0.899 | [15] 0.964 | [16] 0.958 | [17] 0.999 | [18] 1.05 | S. cerevisiae deletion strains, locus YMR307W, strain GAS1, active compounds read low 0.868 | [19] 1.01 | [20] 0.98 | [21] 0.988 | [22] 0.976 | [23] 0.984 | [24] 1.06 | [25] 0.902 | [26] 1.08 | [27] 0.986

FC(F)(F)c1cc(-c2ccco2)nc2cc(-c3ccco3)nn12
active: [1] 0.869 | [2] 0.908 | [10] 0.881 | [12] 0.729 | [18] 0.899 | [22] 0.798 | [25] 0.844 | [26] 0.594
inactive: S. cerevisiae deletion strains, locus YCL061C, strain MRC1, active compounds read low 0.98 | [3] 0.972 | [4] 0.889 | [5] 0.97 | [6] 0.958 | [7] 0.722 | [8] 0.935 | [9] 0.973 | [11] 0.903 | [13] 0.96 | [14] 0.829 | [15] 0.883 | [16] 0.889 | [17] 1 | [19] 0.949 | [20] 0.859 | [21] 0.997 | [24] 0.851 | [27] 0.988

FC(F)(F)c1c2c(nc3cc(-c4ccco4)nn13)CCC2
active: [7] 0.702 | S. cerevisiae deletion strains, locus YLR113W, strain HOG1, active compounds read low 0.802
inactive: S. cerevisiae deletion strains, locus YAR019C, strain CDC15, active compounds read low 0.965 | S. cerevisiae deletion strains, locus YBL105C, strain PKC1, active compounds read low 0.973 | S. cerevisiae deletion strains, locus YBR135W, strain CKS1, active compounds read low 0.964 | S. cerevisiae deletion strains, locus YBR136W, strain MEC1, active compounds read low 0.971 | S. cerevisiae deletion strains, locus YBR160W, strain CDC28, active compounds read low 0.975 | S. cerevisiae deletion strains, locus YDL017W, strain CDC7, active compounds read low 0.971 | S. cerevisiae deletion strains, locus YDL028C, strain MPS1, active compounds read low 0.971 | [3] 0.967 | S. cerevisiae deletion strains, locus YDL108W, strain KIN28, active compounds read low 0.967 | S. cerevisiae deletion strains, locus YDL132W, strain cdc53, active compounds read low 0.96 | S. cerevisiae deletion strains, locus YDL214C, strain PRR2, active compounds read low 0.9 | S. cerevisiae deletion strains, locus YDR052C, strain DBF4, active compounds read low 0.966 | S. cerevisiae deletion strains, locus YDR054C, strain cdc34, active compounds read low 0.952 | S. cerevisiae deletion strains, locus YDR226W, strain ADK1, active compounds read low 0.968 | S. cerevisiae deletion strains, locus YDR477W, strain SNF1, active compounds read low 0.882 | S. cerevisiae deletion strains, locus YER123W, strain YCK3, active compounds read low 0.858 | S. cerevisiae deletion strains, locus YER133W, strain GLC7, active compounds read low 0.912 | S. cerevisiae deletion strains, locus YFL009W, strain cdc4, active compounds read low 0.968 | S. cerevisiae deletion strains, locus YFL029C, strain CAK1, active compounds read low 0.96 | S. cerevisiae deletion strains, locus YFR003C, strain YPI1, active compounds read low 0.976 | S. cerevisiae deletion strains, locus YFR019W, strain FAB1, active compounds read low 0.959 | S. cerevisiae deletion strains, locus YFR028C, strain CDC14, active compounds read low 0.969 | S. cerevisiae deletion strains, locus YGR040W, strain KSS1, active compounds read low 0.875 | S. cerevisiae deletion strains, locus YGR052W, strain FMP48, active compounds read low 0.942 | S. cerevisiae deletion strains, locus YGR092W, strain DBF2, active compounds read low 0.815 | S. cerevisiae deletion strains, locus YHR079C, strain IRE1, active compounds read low 0.891 | S. cerevisiae deletion strains, locus YHR082C, strain KSP1, active compounds read low 0.896 | S. cerevisiae deletion strains, locus YHR205W, strain SCH9, active compounds read low 0.825 | S. cerevisiae deletion strains, locus YIL147C, strain SLN1, active compounds read low 0.971 | S. cerevisiae deletion strains, locus YJL095W, strain BCK1, active compounds read low 0.819 | S. cerevisiae deletion strains, locus YJL128C, strain PBS2, active compounds read low 0.92 | S. cerevisiae deletion strains, locus YJL157C, strain FAR1, active compounds read low 0.869 | S. cerevisiae deletion strains, locus YJR016C, strain ILV3, active compounds read low 0.973 | S. cerevisiae deletion strains, locus YJR066W, strain TOR1 (second series), active compounds read low 0.987 | S. cerevisiae deletion strains, locus YJR066W, strain TOR1, active compounds read low 0.833 | S. cerevisiae deletion strains, locus YKL048C, strain ELM1, active compounds read low 0.941 | S. cerevisiae deletion strains, locus YKL067W, strain YNK1, active compounds read low 0.879 | S. cerevisiae deletion strains, locus YKL101W, strain HSL1, active compounds read low 0.928 | S. cerevisiae deletion strains, locus YKL193C, strain SDS22, active compounds read low 0.959 | S. cerevisiae deletion strains, locus YKL203C, strain TOR2, active compounds read low 0.901 | S. cerevisiae deletion strains, locus YLR133W, strain CKI1, active compounds read low 0.884 | S. cerevisiae deletion strains, locus YLR403W, strain SFP1, active compounds read low 0.855 | S. cerevisiae deletion strains, locus YML070W, strain DAK1, active compounds read low 0.906 | S. cerevisiae deletion strains, locus YMR001C, strain CDC5, active compounds read low 0.966 | S. cerevisiae deletion strains, locus YMR205C, strain PFK2 (second series), active compounds read low 0.891 | S. cerevisiae deletion strains, locus YMR277W, strain FCP1, active compounds read low 0.963 | S. cerevisiae deletion strains, locus YNL006W, strain LST8, active compounds read low 0.97 | S. cerevisiae deletion strains, locus YNL020C, strain ARK1, active compounds read low 0.851 | S. cerevisiae deletion strains, locus YNL161W, strain CBK1, active compounds read low 0.974 | S. cerevisiae deletion strains, locus YNL183C, strain NPR1, active compounds read low 0.816 | S. cerevisiae deletion strains, locus YNL207W, strain RIO2, active compounds read low 0.96 | S. cerevisiae deletion strains, locus YNL222W, strain SSU72, active compounds read low 0.97 | S. cerevisiae deletion strains, locus YNL307C, strain MCK1 (second series), active compounds read low 0.861 | S. cerevisiae deletion strains, locus YOL078W, strain AVO1, active compounds read low 0.961 | S. cerevisiae deletion strains, locus YOL136C, strain PFK27, active compounds read low 0.884 | S. cerevisiae deletion strains, locus YOR061W, strain CKA2, active compounds read low 0.865 | S. cerevisiae deletion strains, locus YOR119C, strain RIO1, active compounds read low 0.921 | S. cerevisiae deletion strains, locus YOR231W, strain MKK1, active compounds read low 0.883 | S. cerevisiae deletion strains, locus YOR329C, strain SCD5, active compounds read low 0.976 | S. cerevisiae deletion strains, locus YPL031C, strain PHO85, active compounds read low 0.869 | S. cerevisiae deletion strains, locus YPL153C, strain RAD53, active compounds read low 0.889 | S. cerevisiae deletion strains, locus YPL204W, strain HRR25, active compounds read low 0.87 | S. cerevisiae deletion strains, locus YPL209C, strain IPL1, active compounds read low 0.972 | S. cerevisiae deletion strains, locus YPL256C, strain CLN2, active compounds read low 0.891 | S. cerevisiae deletion strains, locus YPR025C, strain CCL1, active compounds read low 0.968 | S. cerevisiae deletion strains, locus YPR106W, strain ISR1, active compounds read low 0.959 | S. cerevisiae deletion strains, locus YPR111W, strain DBF20, active compounds read low 0.958 | S. cerevisiae deletion strains, strain NNK1, active compounds read low 0.959 | S. cerevisiae deletion strains, strain TSCII, active compounds read low 0.969
